This is an account of results in publication PMC4552634, “A New Set of Chemical Starting Points with Plasmodium falciparum Transmission-Blocking Potential for Antimalarial Drug Discovery” (PLoS ONE, 2015).

Hit rate of the full screen: of about 13,000 compounds, about 3,200 (25%) showed an effect of 50% or more. The list shows a part of the results.

This assay deals with P. falciparum stage V gametocytes. Also on record: BacTiter-Glo ATP luminescence viability of purified stage V gametocytes in 384-well plates, per cent inhibition versus DMSO. The conditions noted are these: 48 h, 5 µM; inhibitor.
In the case of `Cc1cccn2c(=O)c3cc(C(=O)NCCN4CCOCC4)c(=N)n(CCc4ccccc4)c3nc12` [TCMDC-124570], the % Inhibition (usually the change of the read-out against control, counted positive when it falls) was determined as 5.032%. In the case of `O=C(c1ccc(Br)o1)N1N=C(c2cccs2)CC1c1ccc(Br)cc1` (centres unmarked) [TCMDC-125623], the “% Inhibition” value was 10.04%. Under `COc1ccc2c(c1CCNCCCCNCCc1c(OC)ccc3c1CCCC3)CCCC2` [TCMDC-137324] stands 111.7%.

On to `O=C(NCC1CCC(C(=O)NCc2cccc3ccccc23)CC1)c1ccc(O)c(-c2ccc(Cl)c(Cl)c2)c1` (centres unmarked) [TCMDC-140895], for which the “% Inhibition” value was found to be -0.9635%.

In the case of `CC(C)c1sc(N2CCN(C)CC2)nc1C(=O)NCCc1ccc(Br)cc1` [TCMDC-134294], the “% Inhibition” value is recorded as 2.102%. The figure for `CCCc1ccc(NC(=O)c2ccc(CN3CCCN(Cc4cccc(O)c4)CC3)cc2)cc1` [TCMDC-136421] is 2.458%; for `CN(C)CCCn1cncc1-c1ccc2ncnc(Nc3ccc(OCc4ccccc4)cc3)c2c1` [TCMDC-138088] it is 1.652%; for `CCNc1cc(C(=O)N[C@@H](Cc2ccccc2)[C@H](O)CNC2CCC(C)(C)CC2)cc(N2CCCCS2(=O)=O)c1` [TCMDC-135108] it is 43.04%. On to `O=C(/C=C/c1ccc(Cl)c(Cl)c1)NCCCCCCN1CCCN(C(=O)Nc2ccc(F)c(F)c2)CC1` [TCMDC-135938], for which the “% Inhibition” value was -42.76%. Take `CN(C)CCCOc1ccccc1CN1CC[C@H](NC(=O)c2ccc(Cl)c(Cl)c2)C1` [TCMDC-140310]: the “% Inhibition” value was -1.9%. For `NC(=O)c1ccc(NCC(=O)Nc2cccc(-c3cccc(-c4nc5ccccc5[nH]4)c3)c2)cc1` [TCMDC-132162], the “% Inhibition” value is 2.725%.

Regarding `CC(=O)Oc1c(C2C=CCCC2)c(OC(C)=O)c2ccccc2c1OC(C)=O` (centres unmarked) [TCMDC-138176], the “% Inhibition” value amounted to 9.671%. Regarding `COc1ccc2nccc([C@@H](O)CN3CCC(NCc4cc5oc(=O)[nH]c5cc4F)CC3)c2c1` [TCMDC-141140], the “% Inhibition” value was determined as 3.08%.

`O=[N+]([O-])c1ccc(CNCCCCCCNCc2ccc([N+](=O)[O-])c3ccccc23)c2ccccc12` [TCMDC-137830]: the “% Inhibition” value is 10.64%. Take `Nc1ncc(-c2ccc3nccc(-c4ccncc4)c3c2)cc1S(=O)(=O)N1CCOCC1` [TCMDC-134180]: the “% Inhibition” value was 94.06%.

`O=C(NCC1CCN(Cc2cccc(C(F)(F)F)c2)C1)c1cc(-c2cccc(Cl)c2)cs1` (stereo not drawn) [TCMDC-134485]: the “% Inhibition” value was found to be 50.21%. Take `O=C(Nc1cc(C(F)(F)F)cc(C(F)(F)F)c1)c1cc(Cl)ccc1O` [TCMDC-125465]: the “% Inhibition” value worked out at 22.2%.

For `CC(Cc1ccc(OCCN2CCN(c3cccc(Cl)c3)CC2)cc1)NCC(O)c1cccc(Cl)c1` (centres unmarked) [TCMDC-131533], the “% Inhibition” value amounted to 18.65%.

Regarding `CC(C)c1ccc2c(c1)c(SC(C)(C)C)c(CC(C)(C)C#N)n2Cc1ccc(Cl)cc1` [TCMDC-131974], the “% Inhibition” value was -57.09%. Under `CCOc1c(CNCCCNc2cc(=O)c3ccccc3[nH]2)cc(I)cc1C(C)(C)C` [TCMDC-140132] stands -43.73%; under `O=C(NC1CCC(CCN2Cc3ccc(Br)cc3C2)CC1)c1cccc(-c2cccnc2)c1` (centres unmarked) [TCMDC-139603], 36.86%; under `COc1cccc(CN(C(=O)Nc2ccccc2F)[C@H]2C[C@H]3C(=O)Nc4cc(F)ccc4C(=O)N3C2)c1` [TCMDC-134304], 17.59%. On to `COc1cc(C)c(C(O)CNC(C)CCc2ccccc2)cc1C` (stereo not drawn) [TCMDC-131251], for which the “% Inhibition” value was 28.09%.

Regarding `O=C(Nc1ccccc1)c1ccc(-c2cc3ccncc3cc2OC2CCNCC2)s1` [TCMDC-134227], the “% Inhibition” value stood at 77.06%. As to `Cc1cc(Cl)ccc1N(Cc1ccccc1)c1ccnc(Cl)n1` [TCMDC-138722], the “% Inhibition” value was -10.33%. Under `Cc1[nH]c(C)c(C2CCC(c3ccc(Cl)cc3)CC2)c(=O)c1Cl` (centres unmarked) [TCMDC-137423] stands 63.6%.

On to `Clc1ccc2nccc(N3CCC(CN4CCC(c5c[nH]c6ccccc56)CC4)CC3)c2c1` [TCMDC-134281], for which the “% Inhibition” value is recorded as 0.1691%. On to `Cn1cncc1CCCN(Cc1ccc(-c2ccc(C(F)(F)F)cc2)cc1)C(=O)Cn1c(CCc2cccc(F)c2F)cc(=O)c2cccnc21` [TCMDC-141502], for which the “% Inhibition” value is on record as -3.632%.

For `Cc1c(C)c2c(c(C)c1O)CC[C@](C)(C(=O)N1CCC(CCN3CCC(c4c[nH]c5ccccc45)CC3)CC1)O2` [TCMDC-139891], the “% Inhibition” value stood at 102.8%. Under `CCN(CCCN1CCCCC1)c1cc(C)nc(Nc2ccc(Oc3ccccc3)cc2)n1` [TCMDC-132426] stands 49.81%; under `Cc1ccc(O)c(CN2CCCC(COC(c3ccc(F)cc3)c3ccc(F)cc3)C2)c1` (centres unmarked) [TCMDC-136033], -2.358%; under `O=C(NCC1CCC(CNCCc2ccccc2)CC1)Nc1ccc(Cl)c(Cl)c1` (centres unmarked) [TCMDC-140704], -8.295%. Under `CCCCCCn1c2c(c(=N)c3c1CCC3)CCC2` [TCMDC-125620] stands 20.05%; under `O=C(Nc1cccc(C(F)(F)F)c1)c1ccc(S(=O)(=O)NC2CCN(CC3CCCCC3)C2)cc1` (centres unmarked) [TCMDC-132772], 86.66%; under `O=C(Nc1cccc(C(F)(F)F)c1)c1cccc(S(=O)(=O)NCC2CCCN(Cc3ccccc3)C2)c1` (centres unmarked) [TCMDC-133685], -6.422%.

For `CCCc1cc(C(=O)N[C@@H](Cc2ccccc2)[C@H](O)CNC2CCOCC2)c(F)c(N2CCCCS2(=O)=O)c1` [TCMDC-135445], the “% Inhibition” value is given as 21.51%. As for `COC(=O)Cc1ccc(N)c2ccccc12` [TCMDC-139173], the “% Inhibition” value turned out to be -43.46%. With `COc1cccc(OC)c1-c1ccccc1NC(=O)N1CCCc2cc(C)ccc21` [TCMDC-136199], the “% Inhibition” value is -20.26%. Consider `O=C(Nc1ccccc1)c1nn(CCCN2CCC(N3CCCC3)CC2)cc1-c1ccc(Cl)c(Cl)c1` [TCMDC-141727], for which the “% Inhibition” value is recorded as 76.09%.

Regarding `O=C(NCC1CCN(Cc2ccc3c(c2)OCCO3)C1)c1cc(-c2ccccc2F)cs1.O=C(O)C(F)(F)F` (centres unmarked) [TCMDC-134459], the “% Inhibition” value is listed as 14.42%. The figure for `CN(C)CCNCc1ccc(-c2cccc(-c3nc4ccccc4[nH]3)c2)cc1` [TCMDC-132539] is 20.35%. As to `CC(CN1CCN(C)CC1)C(=O)Nc1ccc(-c2ccc(-c3nc4ccccc4[nH]3)s2)cc1` (centres unmarked) [TCMDC-137140], the “% Inhibition” value was 86.65%. Turning to `COc1ccc(-c2cccc(NC(=O)c3cccc(C#N)c3)c2)cc1CN1CCN(C)CC1` [TCMDC-132624], the “% Inhibition” value turned out to be 71.95%. With `COc1ccc(N2CCN(c3nc(N)c4cc(OC)c(OC)cc4n3)CC2C)cc1` (stereo not drawn) [TCMDC-131887], the “% Inhibition” value came out at -85.18%. As to `O=C(Nc1ccc(F)c(Cl)c1)c1cc([N+](=O)[O-])cc2cn[nH]c12` [TCMDC-123694], the “% Inhibition” value is -9.121%. Under `COc1ccc(NC(=O)[C@H](C)Nc2cc(C)nc(NCC3CCCCC3)n2)cc1` [TCMDC-134922] stands -9.943%; under `Oc1ccc2nc(N3CCNCC3)nc(NCCCc3ccccc3)c2c1` [TCMDC-138362], -3.438%.

In the case of `Cc1cc(Nc2ccc(Cl)c(Cl)c2)n2nc(C)nc2n1` [TCMDC-124417], the “% Inhibition” value is on record as -6.756%.

As for `O=C(NCCN1CCOCC1)c1ccc(-c2ccc(CNCCCc3ccccc3)cc2)nc1` [TCMDC-134245], the “% Inhibition” value is listed as 16.29%. The figure for `CN1CC(c2ccccc2)c2cc(O)c(CN3CCCCC3)cc2CC1Cc1ccccc1` (stereo not drawn) [TCMDC-131902] is -4.593%; for `NC(=O)c1cccc(CNCc2ccc(-c3cccc(-c4nc5ccccc5[nH]4)c3)cc2)c1.O=C(O)C(F)(F)F` [TCMDC-132570] it is 70.11%. As for `Cc1cc(C2CCN(CCCCNC(=O)c3ccc(NC(=O)c4ccc(Cl)cc4)cc3)CC2)c(C)cc1OCc1ccccn1` [TCMDC-138306], the “% Inhibition” value is reported as 24.78%. Under `CC1CN(c2ccc(NC(=O)c3cccs3)cc2)CCN1Cc1cccc(F)c1` (centres unmarked) [TCMDC-135008] stands -22.55%. In the case of `O=C(/C=C/c1ccc(Cl)c(Cl)c1)NCCCCCN1CCC(NC(=O)NCCc2ccccc2)CC1` [TCMDC-135707], the “% Inhibition” value worked out at -32.39%. Turning to `Cc1ccccc1C1CCN(C2CCC(NC(=O)/C=C/c3cccc(F)c3)CC2)CC1` (centres unmarked) [TCMDC-133505], the “% Inhibition” value was -47.31%. Regarding `CC(C)CCn1c(Sc2ccc(C#N)c([N+](=O)[O-])c2)nnc1-c1ccc(N(C)C)cc1` [TCMDC-135617], the “% Inhibition” value is on record as 45.75%.

As for `CCCCc1cc(NCc2ccncc2)nc(Nc2cccc(OC)c2)n1` [TCMDC-133999], the “% Inhibition” value worked out at -9.372%. For `Cc1cc(C)c2c(c1)C(=NO)CCN2` [TCMDC-140382], the “% Inhibition” value is -79.12%. Take `O=C(NC1CCN(Cc2ccsc2)CC1)c1ccc(-c2cccc(C(F)(F)F)c2)s1` [TCMDC-134366]: the “% Inhibition” value worked out at 17.83%. Turning to `COc1cc(Nc2ncc3c(C)nc(-c4cc5ccccc5[nH]4)n3n2)cc(OC)c1OC` [TCMDC-138905], the “% Inhibition” value is 5.084%.

As for `NC(=NCCc1ccccc1Cl)c1ccc2ccccc2c1` [TCMDC-137524], the “% Inhibition” value was -3.713%.

Regarding `O=C(NC1CCCCC1)N(Cc1ccc(-c2ccc(CNCc3ccc4c(c3)OCO4)cc2)cc1)C1CCN(Cc2ccccc2)CC1` [TCMDC-140641], the “% Inhibition” value amounted to 57.56%. For the molecule `Cc1ccc(CNC(=O)[C@H](CCCN)Nc2cc(C)nc(Nc3ccccc3)n2)cc1` [TCMDC-134744], the “% Inhibition” value is on record as 61.85%. Under `CCc1nnc2sc(-c3cccc(NC(=O)c4ccc(C)c([N+](=O)[O-])c4)c3)nn12` [TCMDC-125124] stands -17.45%. For the molecule `CC(C)(C)C(=O)Nc1ccccc1Oc1ccc(Cl)cc1` [TCMDC-137332], the “% Inhibition” value worked out at 6.336%.
